Source: PubChem BioAssay (National Center for Advancing Translational Sciences (NCATS))
LASV entry inh: Lassa virus entry inhibition | 300,000 compounds, 1.2% hits | Lassa virus pseudotype entry inhibition, cell reporter | Potency, µM (titrated, usually from 37.9 µM), without a hit: at the highest dose activity change, negative = inhibition, actives largely listed as inhibitors; calls by dose curve; tested in HEK293 cells; further: potency means the concentration at half of the fitted maximal effect; nearly all actives have a fitted effect of over 50% in size
FMDV inh: blocks foot and mouth disease virus | 410,000 compounds, 1.2% hits | FMDV antiviral cell-based qHTS | Potency, µM (doses to about 57.9 µM), for the others: at the highest dose activity change, negative = inhibition, hits mostly inhibitors; calls by dose curve; tested in HEK293T cells; further: read-out not given here; potency means the concentration at half of the fitted maximal effect; nearly all actives have a fitted effect of over 45% in size
HCMV antiviral: human cytomegalovirus inhibition; activity change, negative = inhibition, % at 57.5 µM; 410,000 compounds, 4.5% hits; HFF cells, HCMV-luciferase reporter, 72 h; active compounds read low; in the data active means activity change below about -60%; inconclusive means no clear call, values can overlap the other calls; inactive means above about -39%
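Compounds were evaluated in HFFs infected with an HCMV luciferase reporter virus (MOI 1 PFU/cell). Luciferase in lysates collected 72 h post infection served as the replication measure.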
MARV entry inh: Marburg virus entry inhibition. 300,000 compounds, 1.8% hits. Potency, µM (series often up to 37.8 µM), for inactives: at the top dose activity change, negative = inhibition, usual class: inhibitors. Marburg virus pseudotyped entry inhibition, cell reporter; calls by dose curve; tested in HEK293 cells; further: potency means the concentration at half of the fitted maximal effect
Starred values were filed as active, the others as inactive; u = inconclusive; x = not tested or not shown; ! = a repeat was not active; [ ] = another dose, or the depositor's remark. Shown are actives, neighbours in structure and some others; about 6.2% of the full set was active somewhere. On the % scale 0 is the no-effect control and ±100 the full control effect.

SMILES	LASV entry inh	FMDV inh	HCMV antiviral	MARV entry inh
Cn1ccc2cc(NC(=O)Nc3cccnc3)ccc21	x	27%	-100*	x
O=C(Nc1ccccn1)c1c(O)c2cccc3c2n(c1=O)CCC3	u	12%	154	u
CCCCCn1c(CN2CCN(c3cccc(Cl)c3)CC2)nc2c1c(=O)n(C)c(=O)n2C	7%	x	-39	u
CCOC(=O)C1(CCOc2ccccc2)CCN(Cc2ccc(C)s2)CC1	u	u	-82*	u
CC[n+]1c(/C=C2\C=C(C)CC(C)(C)C2)sc2ccccc21	9.2µM*	u	-19	u
CCn1c2ccccc2c2cnc(N=CN(C)C)c(C#N)c21	-8%	u	-70*	u
Cc1cc(C)c(OCC(=O)Nc2ccc(NC(=O)c3ccco3)cc2)c([N+](=O)[O-])c1	-1%	-25%	-34	-15%
CSc1sc(-c2n[nH]c(=S)n2C)c2c1C=CCC2	u	22%	5	22%
COc1ccc(CCN)cc1OC	x	-6%	18	x
Cn1c(N/N=C2\CCCc3ccccc32)nc2c1c(=O)n(Cc1ccccc1)c(=O)n2C	14%	0%	-11	u
FC(F)(F)c1cccc(NC(=S)Nc2ccc(Cl)c(Cl)c2)c1	u	-20%	6	u
COc1ccccc1-c1c(C(F)(F)F)oc2cc(OS(C)(=O)=O)ccc2c1=O	u	32µM*	30	u
CC(C)CN(C(=O)c1ccc(=O)n(C)n1)c1c(N)n(Cc2ccccc2)c(=O)[nH]c1=O	4%	-4%	-16	-2%
COc1ccc(C(=O)NN(C)c2nc(-c3ccccc3)nnc2C(F)(F)F)cc1	-10%	-24%	-13	8%
CCOC(=O)N1CCc2c(sc3c2c(=O)n(-c2ccccc2C(F)(F)F)c(=O)n3Cc2ccccc2C)C1	-8%[46.1 µM]	0%	-101*	-2%[46.1 µM]
C[C@H]1C=CC(=O)O[C@H]1c1ccccc1	x	-28%	-77*	x
Cc1cccc(C#CC2=CC(=O)CC(C)(C)C2)c1	x	17%	-100*	x
Cc1ccccc1C(=O)n1nc(-c2cccnc2)nc1NCc1ccccc1	14%[46.1 µM]	-26%	3	5%[46.1 µM]
O=c1c2ccccc2nc(COc2ccccc2)n1/N=C/c1ccc(O)c(O)c1	x	-2%	-24	2%
O=C(Nc1ccc(-c2csc(-c3ccccc3)n2)cc1)c1ccccc1Cl	-18%	x	-67*	u
CC1CCCC(NC(=O)COC(=O)c2ccc3c(c2)OCCO3)C1C (configuration not stated)	x	-18%	54	x
Cc1cc(=O)[nH]c(N=N/C(=N/Nc2ccc(O)cc2)c2ccccc2)n1	20µM*	-23%	68	u
O=C(Nc1ccc(CN2CCS(=O)(=O)CC2)cc1)c1ccc(C(F)(F)F)cc1	-29%	u	-61*	u
C/C(CC(=O)N1CCN(C=O)CC1)=N\NC(=O)c1ccc([N+](=O)[O-])cc1	x	6%	-34	x
Cc1ccc(CCNC(=O)c2cc3c(s2)-c2c(C)cccc2OC3)cc1	x	-12%	-86*	8%[46.1 µM]
SMILES	LASV entry inh	FMDV inh	HCMV antiviral	MARV entry inh
CCc1nc2ccc(C(=O)NCCC(C)C)cn2c1N(C)Cc1ccc(OC)cc1	x	-9%	-36	x
O=C(/C=C/c1cccc(F)c1)NNC(=O)c1ccncc1	1%	-5%	-17	-27%
CCOC(=O)c1nc(Nc2ccc(Cl)cc2)c2c(C)noc2n1	9%[46.1 µM]	5%	5	x
CCOC(=O)c1c(NC(=O)CSc2c[nH]c3ccccc23)sc2c1CCCC2	u	u	-17	13µM*
CN(Cc1ccccc1)c1ncnc2sccc12	-21%	u	0	u
COCCNCC1C(Oc2ccc(Cl)cc2)C(=O)N1c1ccccc1C (configuration not stated)	-19%	-18%	-16	u
CCN(CC)S(=O)(=O)c1ccc(S(=O)(=O)N2CCCC(C(=O)NC3CC3)C2)cc1 (configuration not stated)	-19%	u	-83*	u
CC1CCN(C(=O)C2CC(c3ccc(F)cc3)=NO2)CC1 (configuration not stated)	12%	56%	-7	u
O=c1[nH]c2cccnc2n1-c1cccc([N+](=O)[O-])c1	4%	-11%	-85*	13%[46.1 µM]
O=C(CCN1C(=O)/C(=C/C=C/c2ccccc2)SC1=S)Nc1ccccn1	u	-11%	-65*	-29%
C=CCNc1nc2c(c(=O)n(C)c(=O)n2C)n1CCCCCC	-42%	14µM*	-96*	u
C=C1[C@@H](O)[C@H](Cc2ccccc2)N(Cc2ccccc2Br)S1(=O)=O	x	18µM*	33	x
CN(C)S(=O)(=O)N(CC(=O)N1CCC(Cc2ccccc2)CC1)c1ccccc1	u	2%	9	u
CC(Sc1nnc(-c2ccc(C(C)(C)C)cc2)n1C)C(N)=O (configuration not stated)	10%	33%	-29	5%
CCOc1ccc(C(=O)C(CCC(CN(C)C)C(=O)c2ccc(OCC)cc2)CN(C)C)cc1 (configuration not stated)	4.1µM*	16µM*	-99*	1µM*
CSc1ccc(/C=C(\C(=O)O)c2ccc(S(=O)(=O)N3CCCCC3)s2)cc1	x	2%	-16	x
O=C(c1ccc(S(=O)(=O)c2ccccc2Cl)c([N+](=O)[O-])c1)N1CCN(Cc2ccccc2)CC1	u	11µM*	-85*	u
Cc1cccc(C(=O)NNC(=O)c2ccc(S(=O)(=O)N3CCOCC3)cc2)c1	u	-3%	-75*	u
COc1ccc(-c2cc(=O)oc3cc(OC(=O)C4CCCCC4)c(Cl)cc23)cc1	4%	-23%	-91*	-12%
CCCC(=O)Nc1nc(C)c(C(C)=O)s1	2%[46.1 µM]	-1%	-18	u
Cc1nn(C)c(Cl)c1C(N)=O	1%[46.1 µM]	-7%	5	1%[46.1 µM]
COc1ccc(OCCNC(=O)c2ccccc2OCC(=O)N2CCCCC2)cc1	0%	-36%	7	3%
FC(F)(F)c1cccc(NC(=S)NC(c2ccccc2)c2ccccc2)c1	-27%	25µM*	-40	u
CC1CCN(CC(CS(=O)(=O)c2ccc([N+](=O)[O-])cc2)N2CCC(C)CC2)CC1 (configuration not stated)	x	28µM*	-62*	x
Cc1ccc(C)c(CN2CCC(CNC(=O)Nc3ccc(Br)cc3F)CC2)c1	u	u	-79*!	4.5µM*
COc1ccc(C(C(=O)NC2CCCC2)N(C(=O)c2ccco2)c2ccc3c(c2)OCO3)cc1OC (configuration not stated)	-2%	12%	-75*	-1%
O=C(COc1coc(CN2CCc3ccccc32)cc1=O)Nc1ccc([N+](=O)[O-])cc1	0%	-10%	-4	-4%
ON=C1c2ccccc2-c2ccc(F)cc21	14%	6%	22	3%
